Eight molecules from PubChem BioAssay (Tox21) can be followed below.

A number with no mark means an inactive call. Records with an inconclusive call do not appear. The source made the active and inactive calls. Unless noted, the call rests on the fitted dose curve; in most records, active means well fitted curve in the direction sought with a large enough effect in the repeat runs; inconclusive means weak or mixed curves; inactive means no such curve, though single readings can be large; an effect the other way counts as inactive or inconclusive.

A short description of assay [1]: A CellTox Green Cytotoxicity Assay to monitor cytotoxicity in HEK293 cells - 32 hour (AID 1224881). Further: nearly all actives have a fitted effect of over 40% in size. Further: potency means the concentration at half of the fitted maximal effect. Summed up:
(§1)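 HEK293 cells, 600/well, were preincubated 5 hours and then exposed to compounds at 37 C for up to 40 hours. A cell-impermeant cyanine dye staining dead-cell DNA was read by fluorescence at 0, 8, 16, 24, 32 and 40 h time points.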

The nature of assay [2]: A CellTox Green Cytotoxicity Assay to monitor cytotoxicity in HepG2 cells - 32 hour (AID 1224883). Further: nearly all actives have a fitted effect of over 50% in size. Put shortly:
(§2)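 HepG2 cells, 600/well, preincubated 5 h with CellTox Green dye, then exposed to Tox21 compounds in DMSO at 37 C for up to 40 h. Dead-cell DNA fluorescence read at the indicated time point.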

Assay [3] in a line: A CellTox Green Cytotoxicity Assay to monitor cytotoxicity in HEK293 cells - 8 hour (AID 1224884). Further: nearly all actives have a fitted effect of over 35% in size. Summed up:
as §1

The nature of assay [4]: qHTS RealTime-Glo MT Cell Viability Assay in HepG2 cells - 16 hour (AID 1224885). Further: nearly all actives have a fitted effect of over 50% in size. Summed up:
(§3)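 qHTS, HepG2, 600 cells/well, RealTime-Glo (NanoLuc + prosubstrate) added with cells; 5 h preincubation; DMSO compound addition; 37 C; luminescence at 0/8/16/24/32/40 h.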
Background: Quantitative high-throughput screening tests each substance at several concentrations.

The nature of assay [5]: qHTS RealTime-Glo MT Cell Viability Assay in HEK293 cells - 24 hour (AID 1224886). Further: nearly all actives have a fitted effect of over 50% in size. Further: potency means the concentration at half of the fitted maximal effect. Summed up:
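Assay medium contained NanoLuc luciferase plus cell-permeant prosubstrate, added with HEK293 cells at 600 cells/well. After 5 h at 37 C/5% CO2 compounds were added; plates stayed at 37 C for 40 h with serial luminescence reads.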

Assay [6] is described as follows: qHTS RealTime-Glo MT Cell Viability Assay in HEK293 cells - 8 hour (AID 1224887). Further: nearly all actives have a fitted effect of over 50% in size. Further: potency means the concentration at half of the fitted maximal effect. Put shortly: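 600 cells/well were plated with the nonlytic NanoLuc/prosubstrate reagent, pre-incubated 5 h, then given 23 nL of compound in DMSO. Incubation at 37 C for 40 h, with luminescence from viable-cell-reduced substrate read repeatedly from 0 h.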
The nature of assay [7]: A CellTox Green Cytotoxicity Assay to monitor cytotoxicity in HEK293 cells - 16 hour (AID 1224888). Further: nearly all actives have a fitted effect of over 35% in size. Further: potency means the concentration at half of the fitted maximal effect. Put shortly: as §1
Assay [8] in a line: qHTS RealTime-Glo MT Cell Viability Assay in HepG2 cells - 0 hour (AID 1224889). Further: nearly all actives have a fitted effect of over 50% in size. Summed up: as §3
Assay [9] is described as follows: A CellTox Green Cytotoxicity Assay to monitor cytotoxicity in HepG2 cells - 8 hour (AID 1224890). Further: nearly all actives have a fitted effect of over 45% in size. Put shortly: as §2
Assay [10] in a line: qHTS assay to identify small molecule antagonists of the estrogen receptor alpha (ER-alpha) signaling pathway using the BG1 cell line in the presence of 0.1 nM 17-beta-estradiol - cell viability counter screen (AID 1259241). Further: nearly all actives have a fitted effect of over 40% in size. Further: potency means the concentration at half of the fitted maximal effect. Put shortly: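 Cells were plated and left 24 hr, compounds in DMSO were pinned in, 17beta-estradiol was added to 0.1 nM final, and after 22 hr CellTiter-Fluor reagent was added for 30 min before fluorescence was read.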

Assay [11] is described as follows: qHTS assay to identify small molecule antagonists of the androgen receptor (AR) signaling pathway using the MDA cell line in the presence of 0.5 nM R1881 - cell viability counter screen (AID 1259242). Further: nearly all actives have a fitted effect of over 45% in size. Further: potency means the concentration at half of the fitted maximal effect. Put shortly:
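MDA-kb2 cells (MMTV-luciferase, AR/GR responsive) were treated with compounds plus 0.5 nM R1881 (final) for 16 hr at 37C, 0% CO2. Viability was then read in the same wells as live-cell protease fluorescence (CellTiter-Fluor, 30 min).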

Assay [12] can be described thus: qHTS assay to identify small molecule HDAC inhibitors (AID 1259364). Further: top concentration of the series differs between compounds; nearly all actives have a fitted effect of over 45% in size. Put shortly: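 Wild-type HCT-116 cells, plated overnight at 37 C, exposed to compounds 2 hr at 37 C; luminogenic HDAC-Glo substrate then added 30 min at room temperature. Luminescence reports relative endogenous class I/II HDAC activity.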
Assay [13] in a line: qHTS assay to identify small molecule HDAC inhibitors - cell viability counter screen (AID 1259365). Put shortly:
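Counter screen in wild-type HCT-116 cells: compounds dissolved in DMSO are pin-transferred onto overnight-plated cells and left 2hr at 37C. ATP-based CellTiter-Glo luminescence then measures viable cells.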

Assay [14] can be described thus: qHTS assay to identify small molecule agonists of the sonic hedgehog signaling (Shh) pathway (AID 1259368; calls by dose curve;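 further: NIH/3T3-derived 3T3Gli1-Luc cells carrying a stable Gli1-driven firefly luciferase reporter; series mostly up to about 92 µM; nearly all actives have a fitted effect of over 15% in size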). Put shortly:
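NIH/3T3-derived 3T3Gli1-Luc cells with stably integrated Gli1-driven firefly luciferase, 2,000 cells/well, compounds added after 4 hr. Incubated 24 hr at 37C, 5% CO2; luminescence read after 30 min with luciferase reagent at room temperature.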

Assay [15] in a line: A CellTox Green Cytotoxicity Assay to monitor cytotoxicity in HepG2 cells - 0 hour (AID 1224882). Further: nearly all actives have a fitted effect of over 35% in size. Summed up: as §2
A short description of assay [16]: qHTS assay to identify small molecule agonists of the sonic hedgehog signaling (Shh) pathway - cell viability counter screen (AID 1259366). Further: nearly all actives have a fitted effect of over 50% in size. Further: potency means the concentration at half of the fitted maximal effect. Put shortly:
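Cells are plated at 2,000 per well and left 4hr at 37C, 5% CO2 before compound addition. After 23hr of treatment, CellTiter-Fluor reagent is added for 1hr at 37C and fluorescence is measured.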

Assay [17] is described as follows: qHTS assay to identify small molecule antagonists of the sonic hedgehog signaling (Shh) pathway - cell viability counter screen (AID 1259367). Further: nearly all actives have a fitted effect of over 55% in size. Further: potency means the concentration at half of the fitted maximal effect. Put shortly: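 Cells: 3T3 Gli1-Luc, 2,000/well, 4 hr pre-incubation. Compounds in DMSO, then conditioned medium. Incubation 24 hr, 37C, 5% CO2. CellTiter-Fluor at 23 hr, 1 hr, fluorescence.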
For assay [18], the target named is Estrogen receptor (Homo sapiens) (UniProt P03372). Nature of the assay: qHTS assay to identify small molecule antagonists of the estrogen receptor alpha (ER-alpha) signaling pathway using the BG1 cell line in the presence of 0.1 nM 17-beta-estradiol (AID 1259244). Further: nearly all actives have a fitted effect of over 50% in size. Further: potency means the concentration at half of the fitted maximal effect. Summed up: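 VM7Luc4E2 cells (endogenous full-length ER-alpha, 4×ERE-luciferase), kept 5 days in phenol red-free, charcoal-stripped FBS medium; 4,000 cells/well. Compounds added with 0.1 nM (final) 17beta-estradiol, 22 hr at 37C; luminescence read with ONE-Glo after 30 min.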

Assay [19] can be described thus: qHTS assay to identify small molecule phospholipidosis (PLD) inducers (AID 1259344; active means well fitted curve in the direction sought with a large enough effect; an effect the other way counts as inactive or inconclusive). Summed up: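 Phospholipidosis is scored by imaging LipidTOX-stained pits in HepG2 cells exposed to compound for 24 h at 37 C; pit counts and integrated intensities per well and per cell serve as outputs.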
For assay [20], the target named is Androgen receptor (Homo sapiens) (UniProt P10275). Description: qHTS assay to identify small molecule antagonists of the androgen receptor (AR) signaling pathway using the MDA cell line in the presence of 0.5 nM R1881 (AID 1259243). Further: nearly all actives have a fitted effect of over 50% in size. Further: potency means the concentration at half of the fitted maximal effect. Put shortly:
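MDA-kb2 cells (MMTV-luciferase, responsive to AR and GR) at 3,000/well, rested 5 h at 37C, 0% CO2, then given compounds plus 0.5 nM R1881 (final) for 16 hr. Luciferase read with ONE-Glo after 30 min at room temperature.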

Chain of Estrogen receptor (Homo sapiens) (P03372 whole entry, looked up): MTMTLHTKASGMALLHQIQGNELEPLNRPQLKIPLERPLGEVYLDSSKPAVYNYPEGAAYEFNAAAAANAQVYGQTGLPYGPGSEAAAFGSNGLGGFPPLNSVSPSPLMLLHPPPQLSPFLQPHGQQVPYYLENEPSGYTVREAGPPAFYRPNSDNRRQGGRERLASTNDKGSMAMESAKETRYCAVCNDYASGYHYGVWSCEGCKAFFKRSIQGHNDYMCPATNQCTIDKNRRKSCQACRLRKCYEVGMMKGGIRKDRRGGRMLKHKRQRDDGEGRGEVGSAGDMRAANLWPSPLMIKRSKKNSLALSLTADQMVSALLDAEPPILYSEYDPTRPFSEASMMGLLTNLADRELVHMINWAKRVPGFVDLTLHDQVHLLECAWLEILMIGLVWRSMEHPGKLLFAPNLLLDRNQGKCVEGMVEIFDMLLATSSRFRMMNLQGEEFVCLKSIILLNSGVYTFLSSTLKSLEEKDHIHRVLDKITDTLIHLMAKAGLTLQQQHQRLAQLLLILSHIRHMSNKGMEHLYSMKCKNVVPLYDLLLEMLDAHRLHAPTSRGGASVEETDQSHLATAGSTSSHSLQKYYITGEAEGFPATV
Chain of Androgen receptor (Homo sapiens) (P10275 whole entry, looked up): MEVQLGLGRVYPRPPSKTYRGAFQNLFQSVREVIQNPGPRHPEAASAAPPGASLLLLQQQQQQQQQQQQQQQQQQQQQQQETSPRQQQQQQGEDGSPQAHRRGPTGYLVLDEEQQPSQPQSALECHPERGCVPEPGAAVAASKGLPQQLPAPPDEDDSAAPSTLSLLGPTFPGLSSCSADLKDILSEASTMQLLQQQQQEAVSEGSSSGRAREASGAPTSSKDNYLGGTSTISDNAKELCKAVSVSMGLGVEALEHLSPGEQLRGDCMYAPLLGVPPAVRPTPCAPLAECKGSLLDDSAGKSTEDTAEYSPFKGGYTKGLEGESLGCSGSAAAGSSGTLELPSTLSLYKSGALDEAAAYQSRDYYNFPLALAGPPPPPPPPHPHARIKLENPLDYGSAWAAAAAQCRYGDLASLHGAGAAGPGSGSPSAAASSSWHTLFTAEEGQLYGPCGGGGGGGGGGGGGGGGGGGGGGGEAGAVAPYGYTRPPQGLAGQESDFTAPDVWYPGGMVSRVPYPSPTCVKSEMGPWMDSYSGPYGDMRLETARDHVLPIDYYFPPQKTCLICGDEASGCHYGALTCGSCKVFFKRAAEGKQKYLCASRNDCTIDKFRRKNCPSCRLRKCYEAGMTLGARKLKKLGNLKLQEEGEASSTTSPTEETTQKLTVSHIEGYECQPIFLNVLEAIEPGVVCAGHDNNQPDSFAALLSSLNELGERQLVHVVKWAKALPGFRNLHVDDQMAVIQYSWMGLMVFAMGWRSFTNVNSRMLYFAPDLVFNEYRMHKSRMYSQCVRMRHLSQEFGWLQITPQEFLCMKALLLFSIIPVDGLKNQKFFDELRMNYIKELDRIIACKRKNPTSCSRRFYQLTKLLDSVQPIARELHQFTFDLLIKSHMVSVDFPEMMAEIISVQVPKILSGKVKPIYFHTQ

`COS(=O)(=O)C(F)(F)F`: the Potency result in [1], in [2], in assay [3], in assay [4], in assay [5] and in assay [6] was “inactive” in each case. In addition, the Potency result in assay [7], in assay [8], in assay [9], in assay [10], in assay [11] and in assay [12] was “inactive” in each case. In assay [13], the Potency entry was “inactive”. In assay [14], the call was inactive.

Consider `Nc1ccccc1S(=O)(=O)c1ccccc1`, for which the Potency result in [1], in assay [15], in [4], in assay [5], in assay [7] and in [8] was “inactive” in each case. Further, the Potency entry in assay [9], in assay [10], in assay [11], in [12], in [13] and in assay [16] was “inactive” throughout. Also, in assay [17], the Potency entry was “inactive”. In [14], the result was inactive.

Turning to `CN(C)CCN(Cc1ccccc1)c1ccccn1`, the Potency result in assay [1], in [2], in assay [3], in assay [4], in assay [5] and in assay [6] was “inactive” in each case. Besides, the Potency result in assay [7], in assay [8], in [9], in assay [10], in assay [11] and in [18] was “inactive” in each case. In addition, the Potency result in [19], in [12], in assay [16] and in assay [17] was “inactive” throughout. Further, the call in [14] was inactive.

As for `CCCCCCCCCc1ccc(OCCOCCO)cc1`, the Potency is 14.5 µM (active) in assay [1]; 1.3 µM (active) in assay [5]; 3.25 µM (active) in assay [6]; 14.5 µM (active) in assay [7]; 8.1 µM (active) in [10]; 5.74 µM (active) in [11]. In addition, the Potency in [20] was 2.28 µM (active). Besides, the Potency entry in assay [15], in [8], in assay [19] and in [12] was “inactive” throughout. Also, in [14], the molecule was classed as inactive.

For `C/C=C/C=C/CO`, the Potency result in [1], in assay [2], in [3], in assay [4], in assay [6] and in assay [7] was “inactive” each time. For the same molecule, the Potency entry in [8], in assay [9], in assay [10], in assay [11], in assay [12] and in assay [16] was “inactive” in each case. The Potency result in assay [17] was “inactive”. For the same molecule, in [14], the call was inactive.

With `CCOC(=O)NCCOc1ccc(Oc2ccccc2)cc1`, the Potency entry in assay [1], in assay [2], in assay [4], in assay [8], in assay [10] and in [12] was “inactive” throughout. Besides, the Potency entry in assay [13], in assay [16] and in assay [17] was “inactive” each time. Further, the Potency was 21.9 µM (active) in assay [5] and 43.3 µM (active) in [18]. Moreover, in assay [14], the outcome was inactive.

`O=[N+]([O-])c1ccc(NCCO)c(OCCO)c1`: the Potency result in assay [1], in [2], in [4], in assay [5], in [7] and in assay [8] was “inactive” in each case. For the same molecule, the Potency result in [9], in assay [20], in assay [12] and in assay [13] was “inactive” each time. Moreover, the Potency in assay [10] is 54.5 µM (active); in [16], 24.4 µM (active); in [17], 30.7 µM (active). Moreover, the molecule was called inactive in assay [14].

Consider `CCc1c(C(=O)NN2CCCCC2)nn(-c2ccc(Cl)cc2Cl)c1-c1ccc(Br)cc1`, for which the Potency result in assay [1], in assay [2], in assay [3], in assay [5], in [7] and in assay [8] was “inactive” each time. In addition, the Potency entry in assay [9], in [10], in assay [11], in assay [18], in assay [12] and in [13] was “inactive” throughout. Further, the Potency entry in assay [16] and in [17] was “inactive” in each case. The molecule was called inactive in assay [14].
